# Laboratory results published in PubChem BioAssay (Tox21).
# Records with an inconclusive call do not appear. Values without a mark were called inactive. Activity calls are given as the source filed them. Calls come from the whole dose curve; as a rule, active = well fitted cell-killing curve with a large enough effect in the repeat runs (not every such curve was filed as active); inconclusive = weak or mixed curves, or effect the other way; inactive = no such curve, though single readings can be large or run the other way.
# Test: qHTS assay to identify small molecule antagonists of the estrogen related receptor signaling pathway with the pleiotropic PPARgamma coactivator (PGC) from Tox21 10K library - cell viability counter screen (AID 1224840); note: nearly all actives have a fitted effect of over 40% in size
# Conditions: PGC/ERR reporter cells viability, CellTiter-Fluor, 17.5 h; series mostly up to 92.4 µM
# Text: National Center for Advancing Translational Sciences [NCATS]
# NIH Chemical Genomics Center [NCGC]
# U.S. Environmental Protection Agency [EPA]
# National Institutes of Environmental Health Sciences [NIEHS]
# National Toxicology Program [NTP]
# U.S. Food and Drug Administration [FDA]
# Estrogen related receptors (ERRs), the first orphan nuclear receptors discovered, play an important role in the control of cellular energy metabolism. ERRs are required for high-energy production in response to the environmental challenges. The pleiotropic PPARgamma coactivator (PGC) is a major partner of ERR and a key regulator in energy homeostasis. Together they have been implicated in the etiology of metabolic disorders such as Type 2 diabetes and metabolic syndrome. ERR-alpha was also identified as an adverse marker for breast cancer progression; ERR-alpha-positive tumors have a poor prognosis. To screen and to identify environmental compounds that perturb the ERR and PGC/ERR signaling pathways could provide valuable information for potential therapeutic or preventive measures in the treatment of metabolic disease. To differentiate true PGC/ERR antagonists or agonist from cytotoxic substances, the assay is multiplexed with cell viability assay.
# Tox21 Assay Protocol Summary:
# The PGC/ERR cells were dispensed at 2,000 cells/5 ul/well in 1536-well white plates using a Multidrop dispenser. After the assay plates were incubated at a 37 C/5% CO2 incubator for 6 hours, 23 nL of compounds dissolved in DMSO, positive and negative controls or DMSO only was transferred to the assay plate by a pin tool. The plates were incubated at 37 C for 17.5 hours. 1 ul/well of CellTiter-Fluor reagent was added into the assay plates using a Flying Reagent Dispenser. After 30-minute incubation at 37 C/5% CO2, the fluorescence intensity in the plates was measured using a ViewLux plate reader.
# % is set by controls: 0 for no effect and ±100 for the full control effect.
Structure (SMILES),outcome,"viability change, negative = cytotoxic"
CN(C)[C@@H]1C(=O)C(C(=O)NCN2CCCC2)=C(O)[C@@]2(O)C(=O)C3=C(O)c4c(O)cccc4[C@@](C)(O)C3C[C@@H]12 (stereo not given in full),inactive,
Cc1nc2ccc(CN(C)c3ccc(C(=O)N[C@@H](CCC(=O)O)C(=O)O)s3)cc2c(=O)[nH]1,inactive,
CCN[C@@H]1C[C@H](N)[C@@H](OC2OC(CN)=CCC2N)[C@H](O)[C@H]1O[C@H]1OC[C@](C)(O)[C@H](NC)[C@H]1O (stereo not given in full),,-0.298% [at 0.349 µM]
CC1(C)OC[C@@H](COC(=O)CCc2ccc(OC[C@@H](O)CNCCNC(=O)N3CCOCC3)cc2)O1,inactive,
C[C@H]1C[C@H]2[C@@H]3CCC4=CC(=O)C=C[C@]4(C)[C@H]3C(=O)C[C@]2(C)[C@@]1(O)C(=O)CO,inactive,
CCCCOC(=O)CCC(C)=O,inactive,
CCC(C)(CCCC(C)C)OC(C)=O (stereo not given),inactive,
CCCCc1ccc2c(n1)[C@@H](c1ccc(OC)cc1C[C@H](C)C(=O)O)[C@H](C(=O)O)[C@H]2c1ccc2c(c1)OCO2,inactive,
CCOC(=O)OC(C)OC1=C(C(=O)Nc2ccccn2)N(C)S(=O)(=O)c2ccccc21 (stereo not given),inactive,
COc1c(N2CCNC(C)C2)c(F)cc2c(=O)c(C(=O)O)cn(C3CC3)c12 (stereo not given),inactive,
CC(C(=O)O)c1cccc(Oc2ccccc2)c1 (stereo not given),inactive,
CCCO[Si](OCCC)(OCCC)OCCC,inactive,
CCCCCC(=O)OCCc1ccccc1,inactive,
CCCCN1C=CN(C)C1,,1.46% [at 19 µM]
CCOc1ccccc1OCC,inactive,
C[N+](C)(C)CCCCCCCCCC[N+](C)(C)C,inactive,
CC(C)C(=O)OC(=O)C(C)C,inactive,
CN(C)CCN(C)CCN(C)C,inactive,
CC[N+](C)(CC)CCOC(=O)C1c2ccccc2Oc2ccccc21,inactive,
Cc1coc2ccccc2c1=O,inactive,

Structure (SMILES),outcome,"viability change, negative = cytotoxic"
CCCc1nn(C)c2c(=O)[nH]c(-c3cc(S(=O)(=O)N4CCN(C)CC4)ccc3OCC)nc12,inactive,
CCN[C@H]1C[C@H](C)S(=O)(=O)c2sc(S(N)(=O)=O)cc21,inactive,
CCCC[N+](C)(CCCC)CCCC,inactive,
O=[N+]([O-])c1cncn1CCN1CCOCC1,inactive,
C=CN1CCCCCC1=O,inactive,
NC(=O)N[C@@H](CCC(=O)O)C(=O)O,inactive,
COc1cc(C(=O)OC(COCCC(C)C)CN2CCOCC2)cc(OC)c1OC (stereo not given),inactive,
CC1=NS(=O)(=O)c2cc(Cl)ccc2N1,inactive,
OCCc1ccccn1,inactive,
CC(C)(C)C(=O)c1ccccc1,inactive,
CNC(=O)Nc1ccc(Cl)c(Cl)c1,inactive,
O=S(=O)(O)c1cccc2c(S(=O)(=O)O)cccc12,inactive,
C[N+]1(C)CCCC(OC(=O)C(O)(c2ccccc2)c2ccccc2)C1 (stereo not given),inactive,
COC(=O)C1=C(C)NC(C)=C(C(=O)OC(C)C)C1c1cccc2nonc12 (stereo not given),inactive,
CCNS(=O)(=O)c1ccc(C)cc1,inactive,
Cc1ccc(-c2ccccc2C#N)cc1,inactive,
CCCOC(=O)CC,inactive,
C[C@@H]1C[C@H]2[C@@H]3C[C@H](F)C4=CC(=O)C(Cl)=C[C@]4(C)[C@@]3(F)[C@@H](O)C[C@]2(C)[C@@]1(O)C(=O)CO,inactive,
CO/N=C(\C(=O)N[C@@H]1C(=O)N2C(C(=O)O)=C(CSc3nc(=O)c(O)nn3C)CS[C@H]12)c1csc(N)n1,inactive,
CCCCCCCCCCCCSC,inactive,
